Test results: PubChem BioAssay (NCATS)
Records with an inconclusive call do not appear. Unmarked numbers belong to inactive results. The call rests on the fitted dose curve; in most records, active means well fitted curve in the direction sought with a large enough effect; inconclusive means small, poorly fitted or top-dose-only effect, or another doubt; inactive means no such curve, though single readings can be large or run the other way.
On the % scale 0 is the no-effect control and ±100 the full control effect.

Assay: qHTS Assay for Identifying Gametocytocidal Compounds (AID 743244);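 further: actives lower the fluorescent signal which means gametocytes are killed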
Conditions: P. falciparum 3D7 stage III-V gametocytes, alamarBlue, 72 h; max response: hits give low values
How it was run: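 3D7 gametocytes, stages III–V, 20,000/well; cpd 72 h, 37 °C/5% CO2; + alamarBlue 24 h; fluor. Ex 525/Em 598.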
Work on `CN1CC(=O)NC1=N` yielded a max response of -8.6%.
In the case of `CN[C@@H]1[C@@H](O)[C@@H](O[C@@H]2[C@H](O)[C@H](O[C@H]3OC(CN)=CC[C@H]3N)[C@@H](N)C[C@H]2N)OCC1(C)O` (stereo partly specified), the max response is reported as -9.46%.
With `O=C(O)c1ccccc1OP(=O)(O)O` the max response was -5.84%.
`Cc1c(C)c2c(c(C)c1OC(=O)c1cccnc1)CC[C@@](C)(CCC[C@H](C)CCC[C@H](C)CCCC(C)C)O2` showed a max response of 6.89%.
With `Nc1ccc(C(=O)Oc2ccccc2)c(O)c1` the max response was -7.01%.
With `Cn1cc(C(=O)[C@@H]2CCc3nc[nH]c3C2)c2ccccc21` the max response was -8.94%.
In the case of `Cc1onc(-c2ccccc2)c1-c1ccc(S(N)(=O)=O)cc1`, the max response is reported as 7.78%.
Compound `C/C(=C(\CCO)SS/C(CCO)=C(\C)N(C=O)Cc1cnc(C)nc1N)N(C=O)Cc1cnc(C)nc1N` has a max response of -3.83%.
Work on `N[C@@H](Cc1ccc(O)cc1)C(=O)O` yielded a max response of 0.124%.
For `CCCNC(C)(C)COC(=O)c1ccccc1`, the max response was 5.84%.
With `CC1(c2ccccc2)OC(C(=O)O)=CC1=O` (stereo unspecified) the max response was 25.1%.
For `C[C@]1(Cn2ccnn2)[C@H](C(=O)O)N2C(=O)C[C@H]2S1(=O)=O`, the max response was 9.4%.
Compound `Cn1c(=O)c2c(ncn2CCO)n(C)c1=O` has a max response of 6.91%.
For `Nc1ncnc(Nc2ccccc2)n1`, the max response was -1.5%.
In the case of `O=C1c2ccccc2S(=O)(=O)N1CCCCN1CCN(c2ncccn2)CC1`, the max response is reported as -4.4%.
Work on `O=C(NCCCN1CCOCC1)c1ccc(Cl)cc1` yielded a max response of -7.89%.
